Reference: the supplement of paper PMC4022240
± gives the standard deviation.

T1: HaloTag-ATRX ADD domain (163-292)
T1 chain: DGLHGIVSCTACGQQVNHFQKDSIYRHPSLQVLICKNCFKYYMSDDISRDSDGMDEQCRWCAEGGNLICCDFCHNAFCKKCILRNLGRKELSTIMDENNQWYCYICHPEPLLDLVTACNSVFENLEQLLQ


Molecular target: T1, HaloTag-ATRX ADD domain (163-292)
Experiment: peptide microarray binding signal (635 nm), min-max normalized on array (fraction of array maximum); higher = stronger binding
Details: peptide region: H4 53-65; peptide modifications: H4K59me3; binder concentration: 50 nM
How it was run: (§1)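 Two probe formats were used for 1 h at 4°C: biotin-labelled HaloTag reader fusions (10 nM to 1 μM) with streptavidin-Alexa Fluor 647, and rabbit histone antibodies (1:10,000 to 1:2,000) with anti-rabbit Alexa 647. Both were applied to nitrocellulose arrays of histone 13-mer peptide–cellulose conjugates printed in triplicate with a Cy3 tracer and blocked overnight at 4°C. Signal was read at 635 nm and misprints at 532 nm on an Axon GenePix 4000B. Binding signal is expressed as the triplicate-spot mean intensity, min-max scaled for each library.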

Binder | peptide microarray binding signal
ETRGVLKVFLENV [H4 53-65 E T R G V L Kme3 V F L E N V] | 0.00755 ± 0.00027

Same assay, conditions: peptide region: H4 53-65; peptide modifications: H4K59me3; binder concentration: 500 nM

Binder | peptide microarray binding signal
ETRGVLKVFLENV [H4 53-65 E T R G V L Kme3 V F L E N V] | 0.00719 ± 0.00011

The binders below were run against HaloTag-ING2 PHD (mouse Ing2 200-280) in the same assay as above. Details: peptide region: H4 53-65; peptide modifications: H4K59me3; binder concentration: 10 nM.
How it was run: as §1

Binder | peptide microarray binding signal
ETRGVLKVFLENV [H4 53-65 E T R G V L Kme3 V F L E N V] | 0.0074 ± 5.7e-05

Same assay, conditions: peptide region: H4 53-65; peptide modifications: H4K59me3; binder concentration: 100 nM

Binder | peptide microarray binding signal
ETRGVLKVFLENV [H4 53-65 E T R G V L Kme3 V F L E N V] | 0.006945 ± 4.9e-05

These binders were tested against anti-H3K4me3 antibody ab8580 in the same assay as above. Details: peptide region: H4 53-65; peptide modifications: H4K59me3; binder concentration: 1:2,000 dilution.
How it was run: as §1

Binder | peptide microarray binding signal
ETRGVLKVFLENV [H4 53-65 E T R G V L Kme3 V F L E N V] | 0.00549 ± 0.00064

Same assay, conditions: peptide region: H4 53-65; peptide modifications: H4K59me3; binder concentration: 1:10,000 dilution

Binder | peptide microarray binding signal
ETRGVLKVFLENV [H4 53-65 E T R G V L Kme3 V F L E N V] | 0.00616 ± 0.00023

These binders were tested against anti-H3K9me3 antibody ab8898 in the same assay as above. Details: peptide region: H4 53-65; peptide modifications: H4K59me3; binder concentration: 1:2,000 dilution.
How it was run: as §1

Binder | peptide microarray binding signal
ETRGVLKVFLENV [H4 53-65 E T R G V L Kme3 V F L E N V] | 0.017 ± 0.0023

Same assay, conditions: peptide region: H4 53-65; peptide modifications: H4K59me3; binder concentration: 1:10,000 dilution

Binder | peptide microarray binding signal
ETRGVLKVFLENV [H4 53-65 E T R G V L Kme3 V F L E N V] | 0.0133 ± 0.00048

Molecular target: T1, HaloTag-ATRX ADD domain (163-292)
Experiment: as above
Details: peptide region: Unmod H1 variant; binder concentration: 50 nM
How it was run: as §1

Binder | peptide microarray binding signal
KPKATPVKKAKKK [Unmod H1 variant K P K A T P V K K A K K K] | 0.0137 ± 0.0012
PKKAPVKPKAKSS [Unmod H1 variant P K K A P V K P K A K S S] | 0.0131 ± 0.00065
KKAKKPKTVKAKP [Unmod H1 variant K K A K K P K T V K A K P] | 0.0134 ± 0.00092
SDMIVAAIQAEKN [Unmod H1 variant S D M I V A A I Q A E K N] | 0.0102 ± 0.00022

Same assay, conditions: peptide region: Unmod H1 variant; binder concentration: 500 nM

Binder | peptide microarray binding signal
KPKATPVKKAKKK [Unmod H1 variant K P K A T P V K K A K K K] | 0.0124 ± 0.00028
PKKAPVKPKAKSS [Unmod H1 variant P K K A P V K P K A K S S] | 0.0107 ± 0.00047
KKAKKPKTVKAKP [Unmod H1 variant K K A K K P K T V K A K P] | 0.00981 ± 0.00033
SDMIVAAIQAEKN [Unmod H1 variant S D M I V A A I Q A E K N] | 0.00514 ± 0.00038

These binders were tested against HaloTag-ING2 PHD (mouse Ing2 200-280) in the same assay as above. Details: peptide region: Unmod H1 variant; binder concentration: 10 nM.
How it was run: as §1

Binder | peptide microarray binding signal
KPKATPVKKAKKK [Unmod H1 variant K P K A T P V K K A K K K] | 0.00209 ± 5.3e-05
PKKAPVKPKAKSS [Unmod H1 variant P K K A P V K P K A K S S] | 0.00245 ± 0.0001
KKAKKPKTVKAKP [Unmod H1 variant K K A K K P K T V K A K P] | 0.00215 ± 4.5e-05
SDMIVAAIQAEKN [Unmod H1 variant S D M I V A A I Q A E K N] | 0.00555 ± 0.00034

Same assay, conditions: peptide region: Unmod H1 variant; binder concentration: 100 nM

Binder | peptide microarray binding signal
KPKATPVKKAKKK [Unmod H1 variant K P K A T P V K K A K K K] | 0.00319 ± 0.00028
PKKAPVKPKAKSS [Unmod H1 variant P K K A P V K P K A K S S] | 0.00496 ± 0.0015
KKAKKPKTVKAKP [Unmod H1 variant K K A K K P K T V K A K P] | 0.00645 ± 0.00057
SDMIVAAIQAEKN [Unmod H1 variant S D M I V A A I Q A E K N] | 0.00326 ± 5.1e-05

These binders were tested against anti-H3K4me3 antibody ab8580 in the same assay as above. Details: peptide region: Unmod H1 variant; binder concentration: 1:2,000 dilution.
How it was run: as §1

Binder | peptide microarray binding signal
KPKATPVKKAKKK [Unmod H1 variant K P K A T P V K K A K K K] | 0.000547 ± 2.7e-05
PKKAPVKPKAKSS [Unmod H1 variant P K K A P V K P K A K S S] | 0.00034 ± 2.1e-05
KKAKKPKTVKAKP [Unmod H1 variant K K A K K P K T V K A K P] | 0.000642 ± 1.6e-05
SDMIVAAIQAEKN [Unmod H1 variant S D M I V A A I Q A E K N] | 0.00111 ± 2.4e-05

Same assay, conditions: peptide region: Unmod H1 variant; binder concentration: 1:10,000 dilution

Binder | peptide microarray binding signal
KPKATPVKKAKKK [Unmod H1 variant K P K A T P V K K A K K K] | 0.00126 ± 2.2e-05
PKKAPVKPKAKSS [Unmod H1 variant P K K A P V K P K A K S S] | 0.000685 ± 7.2e-06
KKAKKPKTVKAKP [Unmod H1 variant K K A K K P K T V K A K P] | 0.000628 ± 6.7e-06
SDMIVAAIQAEKN [Unmod H1 variant S D M I V A A I Q A E K N] | 0.00126 ± 4.3e-05

The binders below were run against anti-H3K9me3 antibody ab8898 in the same assay as above. Details: peptide region: Unmod H1 variant; binder concentration: 1:2,000 dilution.
How it was run: as §1

Binder | peptide microarray binding signal
KPKATPVKKAKKK [Unmod H1 variant K P K A T P V K K A K K K] | 0.0008 ± 0.00013
PKKAPVKPKAKSS [Unmod H1 variant P K K A P V K P K A K S S] | 0.000362 ± 1.9e-05
KKAKKPKTVKAKP [Unmod H1 variant K K A K K P K T V K A K P] | 0.000151 ± 1.6e-06
SDMIVAAIQAEKN [Unmod H1 variant S D M I V A A I Q A E K N] | 0.000559 ± 2.9e-05

Same assay, conditions: peptide region: Unmod H1 variant; binder concentration: 1:10,000 dilution

Binder | peptide microarray binding signal
KPKATPVKKAKKK [Unmod H1 variant K P K A T P V K K A K K K] | 0.000634 ± 1.2e-05
PKKAPVKPKAKSS [Unmod H1 variant P K K A P V K P K A K S S] | 0.000865 ± 2.4e-05
KKAKKPKTVKAKP [Unmod H1 variant K K A K K P K T V K A K P] | 0.000634 ± 1.2e-05
SDMIVAAIQAEKN [Unmod H1 variant S D M I V A A I Q A E K N] | 0.00104 ± 2.1e-05
